Some test systems named below: NCI-H23 lung; NCI-H226 lung; NCI-H322M lung; HOP-62 NSCLC; NCI-H460 lung; HOP-92 NSCLC; NCI-H522 lung; 786-0 renal; COLO 205 colon; DU-145 prostate; K-562 leukemia; MALME-3M melanoma; MDA-MB-231 breast; RXF 393 renal; SF-268 CNS; SF-295 CNS; SF-539 CNS; UACC-257 melanoma; M14 melanoma; A549/ATCC NSCLC.
Assay in all cases: NCI-60 one-dose screen, 48 h (100 = growth as untreated, 0 = no growth, -100 = all killed)
What all share (conditions): 10 µM unless noted

This is part of a sample that, as a whole, favours compounds with a hit. Of some 83,000 tested, about 20% had one in any assay.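 Cells were grown in 96-well plates and exposed to the test compound at a single concentration for 48 hours; results are reported as percent growth, with values below 10 considered active.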 A number with no mark means an inactive call. Active and inactive are the calls of the source.

Turning to `COc1cc(/C=C\c2cc(/C=C\c3ccc(O)c(OC)c3)n(C(=O)CNc3ccc(Cl)cc3)n2)ccc1O`, the growth with NCI-H23 lung was 24%; in the test with NCI-H226 lung, 51.2%; in the test on NCI-H322M lung, 39.2%; with HOP-62 NSCLC it was 23.3%; in the test with NCI-H460 lung, 6.98% (active); in the test on HOP-92 NSCLC it was 66.9%. The growth was 2.11% (active) in the test on NCI-H522 lung; 15.7% in the test with 786-0 renal; 90.4% in the test with COLO 205 colon; 27.7% in the test with DU-145 prostate; 6.99% (active) in the test with K-562 leukemia; 34.2% with MALME-3M melanoma. Also, the growth is 43% with MDA-MB-231 breast; 3.29% (active) in the test with RXF 393 renal; 25.5% in the test on SF-268 CNS; 72.8% in the test with SF-295 CNS; 8.34% (active) with SF-539 CNS; 70.2% in the test with UACC-257 melanoma. Also, the growth in the test with M14 melanoma was 4.29% (active).
For `CCNCc1ccc(O)c2ncccc12`, the growth with NCI-H23 lung is 24.1%; with NCI-H226 lung, 62.4%; in the test with NCI-H322M lung it was 38%; in the test on HOP-62 NSCLC, 27.8%; in the test on NCI-H460 lung, 20%; with HOP-92 NSCLC it was -8.24% (active). For the same molecule, the growth in the test on A549/ATCC NSCLC is 17.6%; in the test with 786-0 renal it was 39.6%; in the test with COLO 205 colon, 80.7%; in the test with DU-145 prostate, 37%; in the test on K-562 leukemia it was 13.9%; in the test on MALME-3M melanoma, 60.6%. The growth with MDA-MB-231 breast was 46.9%; in the test with RXF 393 renal it was 60.3%; with SF-268 CNS, 35.2%; in the test with SF-295 CNS, 39.9%; with SF-539 CNS, 25.1%; in the test with UACC-257 melanoma, 9.76% (active). Moreover, the growth in the test with M14 melanoma is 33.8%.
In the case of `Cc1cccc(N2CCN(C(=S)c3ccc4c(c3)OCO4)CC2)c1`, the growth was 31.3% in the test on NCI-H23 lung; 57.2% with NCI-H226 lung; 33.2% in the test with NCI-H322M lung; 28.9% in the test on HOP-62 NSCLC; 8.2% (active) in the test on NCI-H460 lung; 74.4% with HOP-92 NSCLC. Moreover, the growth in the test with NCI-H522 lung was -25.2% (active); in the test with A549/ATCC NSCLC it was 31.7%; in the test with 786-0 renal it was 30.2%; with COLO 205 colon, -36% (active); in the test with DU-145 prostate it was 11%; in the test with K-562 leukemia, 14%. For the same molecule, the growth is 21.8% with MALME-3M melanoma; 45.3% in the test with MDA-MB-231 breast; -15.1% (active) with RXF 393 renal; 47.2% in the test with SF-268 CNS; 2.38% (active) with SF-295 CNS; -26.9% (active) in the test on SF-539 CNS. Moreover, the growth is 32.5% in the test on UACC-257 melanoma and -4.87% (active) in the test on M14 melanoma.
Consider `CCN1C(=O)N(CC)C2C1NN=c1s/c(=C3\C(=O)N(CCc4ccccc4)c4ccccc43)c(=O)n12` (stereo not drawn), for which the growth in the test with NCI-H23 lung is 22.7%; with NCI-H226 lung, 24.8%; in the test with NCI-H322M lung, 36.1%; in the test on HOP-62 NSCLC, 24.4%; with NCI-H460 lung it was 1.95% (active); in the test on HOP-92 NSCLC it was 38.1%. In addition, the growth was 16.1% in the test with A549/ATCC NSCLC; 22.1% in the test on 786-0 renal; 7.44% (active) in the test on COLO 205 colon; 5.49% (active) in the test on DU-145 prostate; 7.99% (active) with K-562 leukemia; 33.3% in the test with MALME-3M melanoma. In addition, the growth was 2.5% (active) with MDA-MB-231 breast; -5.91% (active) in the test on RXF 393 renal; 47% in the test with SF-268 CNS; 9.5% (active) in the test with SF-295 CNS; -37.4% (active) in the test with SF-539 CNS; 53.2% in the test on UACC-257 melanoma. Also, the growth with M14 melanoma was 13.6%.
Consider `CCN(CC)c1ccc(/C=N/NC(=O)c2ccc(Nc3ccnc(C(F)(F)F)c3)cc2)c(O)c1`, for which the growth was 31% with NCI-H23 lung; -3.5% (active) with NCI-H226 lung; 15.3% with NCI-H322M lung; 25.6% in the test on HOP-62 NSCLC; -4.66% (active) in the test on NCI-H460 lung; 42.4% in the test on HOP-92 NSCLC. The growth in the test with A549/ATCC NSCLC was 33.4%; with 786-0 renal, -16.2% (active); in the test on COLO 205 colon, -18% (active); in the test on DU-145 prostate, 30.6%; with K-562 leukemia, 87.2%; with MALME-3M melanoma, 14.4%. Also, the growth in the test on MDA-MB-231 breast is 24.4%; in the test on RXF 393 renal, -0.93% (active); with SF-268 CNS, 18.5%; in the test with SF-295 CNS, 7.62% (active); with SF-539 CNS it was -46.4% (active); in the test on UACC-257 melanoma, 49%. Besides, in the test on M14 melanoma, the growth is 19.3%.
Turning to `Nc1c(C(=O)Nc2ccccn2)sc2nc3c(cc12)C(O)CCC3` (stereo not drawn), the growth is 45.1% with NCI-H23 lung; 57.7% in the test on NCI-H226 lung; 36.5% in the test on NCI-H322M lung; 26.3% in the test on HOP-62 NSCLC; 13.7% in the test with NCI-H460 lung; 50.9% with HOP-92 NSCLC. Also, the growth in the test with NCI-H522 lung was 11.8%; in the test with 786-0 renal it was 32.9%; in the test on COLO 205 colon, 23.6%; with DU-145 prostate it was 25%; in the test on K-562 leukemia it was 20.6%; in the test with MALME-3M melanoma, 60.8%. For the same molecule, the growth in the test on MDA-MB-231 breast was 67.1%; in the test with RXF 393 renal it was 4.65% (active); with SF-268 CNS it was 44%; in the test with SF-295 CNS, 4.92% (active); in the test on SF-539 CNS it was 8.44% (active); in the test on UACC-257 melanoma it was 53.2%. In addition, in the test on M14 melanoma, the growth was 21.1%.
On to `CCn1cc(C(=O)NN=C2CCCCCC2)c(=O)c2ccc(C)nc21`, for which the growth with NCI-H23 lung was 89.5%; in the test with NCI-H226 lung, 82%; with NCI-H322M lung, 88.7%; in the test with HOP-62 NSCLC it was 94.8%; with NCI-H460 lung it was 92.4%; in the test with HOP-92 NSCLC, 80.7%. In addition, the growth in the test on NCI-H522 lung was 75.3%; with 786-0 renal, 87.2%; in the test with COLO 205 colon it was 97.8%; in the test with DU-145 prostate, 89.2%; in the test with K-562 leukemia it was 72%; in the test on MALME-3M melanoma it was 97.1%. The growth was 87.1% in the test on MDA-MB-231 breast; 100% with RXF 393 renal; 84% with SF-268 CNS; 77.7% in the test on SF-295 CNS; 100% in the test on SF-539 CNS; 87.8% in the test on UACC-257 melanoma. Also, the growth with M14 melanoma is 103%.
As to `Cc1c2cc[nH]c(=O)c2c(C)c2c1[nH]c1ccc(OC(=O)c3ccccc3)cc12`, the growth was 24.4% in the test with NCI-H23 lung; 38.5% with NCI-H226 lung; 40.8% in the test on NCI-H322M lung; 18.7% with HOP-62 NSCLC; 1.23% (active) with NCI-H460 lung; 40.9% in the test on HOP-92 NSCLC. Further, the growth is 26.9% with NCI-H522 lung; 44.9% in the test on 786-0 renal; 30.4% in the test with COLO 205 colon; 34% in the test on DU-145 prostate; 36.2% in the test on K-562 leukemia; 20% in the test on MALME-3M melanoma. Further, the growth with MDA-MB-231 breast is 34%; in the test on RXF 393 renal, 37.4%; with SF-268 CNS it was 40%; in the test with SF-295 CNS, 31.6%; in the test with SF-539 CNS it was 17.1%; in the test on UACC-257 melanoma, 11.2%. Moreover, the growth with M14 melanoma is 33.7%.

(Values after PubChem BioAssay (NCI).)
